# Reference: publication PMC11062922 (Nature Chemical Biology, 2023)
# Where two headings read alike, the source gives them in different places.
# What was measured:
# Design in all cases: species or system human, MV4-11 + K-562 + COLO205 + SK-N-BE2 + OVCAR-8
# CLK1 = settings: read-out: apparent Kd, compound concentrations: 100 nM and 1000 nM (sheet 'Samples'), n = 1
# CLK2 = settings: read-out: apparent Kd; compound concentrations: 100 nM and 1000 nM (sheet 'Samples'), CATDS: 8.8411635671529196E-2; n = 1
# CLK4 = settings: read-out: apparent Kd, compound concentrations: 100 nM and 1000 nM (sheet 'Samples'), n = 1
# DYRK1A = settings: read-out: apparent Kd; compound concentrations: 100 nM and 1000 nM (sheet 'Samples'), CATDS: 7.2131324717133599E-2; n = 1
# GAK = settings: read-out: apparent Kd, compound concentrations: 100 nM and 1000 nM (sheet 'Samples'), n = 1
# JAK1 = settings: read-out: apparent Kd; compound concentrations: 100 nM and 1000 nM (sheet 'Samples'), CATDS: 8.1370183106340005E-2; n = 1
# PI4KB = settings: read-out: apparent Kd; compound concentrations: 100 nM and 1000 nM (sheet 'Samples'), CATDS: 0.120056979351962; n = 1
# PIK3C2B = settings: read-out: apparent Kd; compound concentrations: 100 nM and 1000 nM (sheet 'Samples'), CATDS: 8.8068304969215402E-2; n = 1
# TNIK = settings: read-out: apparent Kd; compound concentrations: 100 nM and 1000 nM (sheet 'Samples'), CATDS: 8.7825927191877803E-2; n = 1
# CSNK1D = settings: read-out: apparent Kd; compound concentrations: 100 nM and 1000 nM (sheet 'Samples'), CATDS: 4.52776824202724E-2; n = 1
# CSNK1E = settings: read-out: apparent Kd; compound concentrations: 100 nM and 1000 nM (sheet 'Samples'), CATDS: 4.2697744465197598E-2; n = 1
# EIF2AK1 = settings: read-out: apparent Kd; compound concentrations: 100 nM and 1000 nM (sheet 'Samples'), CATDS: 4.8293070245640599E-2; n = 1
# FER = settings: read-out: apparent Kd; compound concentrations: 100 nM and 1000 nM (sheet 'Samples'), CATDS: 4.7949039435888803E-2; n = 1
# IGF1R = settings: read-out: apparent Kd; compound concentrations: 100 nM and 1000 nM (sheet 'Samples'), CATDS: 5.4863623433827502E-2; n = 1
# INSR = settings: read-out: apparent Kd; compound concentrations: 100 nM and 1000 nM (sheet 'Samples'), CATDS: 6.5997959622395005E-2; n = 1
# MAPK10 = settings: read-out: apparent Kd; compound concentrations: 100 nM and 1000 nM (sheet 'Samples'), CATDS: 0.16896566157677501; n = 1
# MAPK8 = settings: read-out: apparent Kd; compound concentrations: 100 nM and 1000 nM (sheet 'Samples'), CATDS: 0.131985587437009; n = 1
# MAPK9 = settings: read-out: apparent Kd; compound concentrations: 100 nM and 1000 nM (sheet 'Samples'), CATDS: 0.113022620554471; n = 1
# PTK2B = settings: read-out: apparent Kd; compound concentrations: 100 nM and 1000 nM (sheet 'Samples'), CATDS: 8.3393690442652907E-2; n = 1
# TNK1 = settings: read-out: apparent Kd; compound concentrations: 100 nM and 1000 nM (sheet 'Samples'), CATDS: 0.131122015547642; n = 1
# TTK = settings: read-out: apparent Kd; compound concentrations: 100 nM and 1000 nM (sheet 'Samples'), CATDS: 6.1430797612991001E-2; n = 1
# CDK6 = settings: read-out: apparent Kd; compound concentrations:100 nM and 1000 nM (sheet 'Samples'); n = 1
# FYN = settings: read-out: apparent Kd; compound concentrations:100 nM and 1000 nM (sheet 'Samples'); n = 1
# MAP2K2 = settings: read-out: apparent Kd; compound concentrations:100 nM and 1000 nM (sheet 'Samples'); n = 1
# MAPK14 = settings: read-out: apparent Kd; compound concentrations:100 nM and 1000 nM (sheet 'Samples'); n = 1
# PI4KA = settings: read-out: apparent Kd; compound concentrations:100 nM and 1000 nM (sheet 'Samples'); n = 1
# PIK3C2A = settings: read-out: apparent Kd; compound concentrations:100 nM and 1000 nM (sheet 'Samples'); n = 1
# PIK3C3 = settings: read-out: apparent Kd; compound concentrations:100 nM and 1000 nM (sheet 'Samples'); n = 1
# PIK3CB = settings: read-out: apparent Kd; compound concentrations: 100 nM and 1000 nM (sheet 'Samples'), CATDS: 0.44243244506727197; n = 1
# PIK3CD = settings: read-out: apparent Kd; compound concentrations: 100 nM and 1000 nM (sheet 'Samples'), CATDS: 0.27438684743153402; n = 1
# PIM2 = settings: read-out: apparent Kd; compound concentrations:100 nM and 1000 nM (sheet 'Samples'); n = 1
# PRKDC = settings: read-out: apparent Kd; compound concentrations:100 nM and 1000 nM (sheet 'Samples'); n = 1
# RIOK2 = settings: read-out: apparent Kd; compound concentrations:100 nM and 1000 nM (sheet 'Samples'); n = 1
# VDAC3 = settings: read-out: apparent Kd; compound concentrations:100 nM and 1000 nM (sheet 'Samples'); n = 1
smiles,measurement,setting,value
Cl.O=C1Nc2ccc(-c3cccnc3)cc2C1=Cc1cc(Br)c(O)c(Br)c1 [GW2429374A],potency estimated from few doses,CLK1; CATDS: 0.24190894696409601,75.2 nM
same,potency estimated from few doses,CLK2,766 nM
same,potency estimated from few doses,CLK4; CATDS: 0.28990629676542801,56.3 nM
same,potency estimated from few doses,DYRK1A,1760 nM
same,potency estimated from few doses,GAK; CATDS: 0.20480817101344501,100 nM
same,potency estimated from few doses,JAK1,1030 nM
same,potency estimated from few doses,PI4KB,315 nM
same,potency estimated from few doses,PIK3C2B,777 nM
same,potency estimated from few doses,TNIK,784 nM
CCCN1CCC(c2ccc(Nc3nc(Nc4cc(F)ccc4C(N)=O)c4cc[nH]c4n3)c(OC)c2)CC1 [GSK1326255A],potency estimated from few doses,CLK1; CATDS: 4.8485832065687497E-2,1210 nM
same,potency estimated from few doses,CLK4; CATDS: 5.2281896734728002E-2,912 nM
same,potency estimated from few doses,CSNK1D,1610 nM
same,potency estimated from few doses,CSNK1E,2150 nM
same,potency estimated from few doses,EIF2AK1,1230 nM
same,potency estimated from few doses,FER,1260 nM
same,potency estimated from few doses,GAK; CATDS: 0.152402490696291,82.5 nM
same,potency estimated from few doses,IGF1R,775 nM
same,potency estimated from few doses,INSR,449 nM
same,potency estimated from few doses,MAPK10,70.3 nM
same,potency estimated from few doses,MAPK8,104 nM
same,potency estimated from few doses,MAPK9,137 nM
same,potency estimated from few doses,PTK2B,253 nM
same,potency estimated from few doses,TNK1,106 nM
same,potency estimated from few doses,TTK,548 nM
O=c1cc(N2CCOCC2)nc2n(Cc3cccc(F)c3)ccn12 [GSK2297430A],potency estimated from few doses,CDK6,2000 nM
same,potency estimated from few doses,FYN,1140 nM
same,potency estimated from few doses,MAP2K2,1780 nM
same,potency estimated from few doses,MAPK14,1450 nM
same,potency estimated from few doses,PI4KA,1610 nM
same,potency estimated from few doses,PIK3C2A,2440 nM
same,potency estimated from few doses,PIK3C3,235 nM
same,potency estimated from few doses,PIK3CB,31.5 nM
same,potency estimated from few doses,PIK3CD,68.1 nM
same,potency estimated from few doses,PIM2,1670 nM
same,potency estimated from few doses,PRKDC,1130 nM
same,potency estimated from few doses,RIOK2,1490 nM
same,potency estimated from few doses,VDAC3,1830 nM
